According to PubChem BioAssay (NCATS):
Inconclusive results are not listed. The source made the active and inactive calls. Unless noted, calls follow the shape of the dose curve; as a rule, active = well fitted curve in the direction sought with a large enough effect; inconclusive = small, poorly fitted or top-dose-only effect, or another doubt; inactive = no such curve, though single readings can be large; an effect the other way counts as inactive or inconclusive.

Key:
[1] = Cell Viability - BJ (AID 421; calls by dose curve;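 also: potency is read from the fitted curve at half-maximal effect; cells exposed to compound for 40 hours at 37 °C before readout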); conditions: BJ fibroblast viability, qHTS
Procedure, shortened: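 Normal human BJ foreskin fibroblasts, 1500/well in complete medium, treated 40 hr at 37 °C. Cellular ATP by CellTiter-Glo luminescence; normalized to DMSO and 100 uM tamoxifen, AC50 from Hill fit.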

[2] = Cell Viability - Jurkat (AID 426;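 active = dose-dependent loss of cell ATP signal giving a full or clear fitted curve, ranked by lower potency value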; also: potency is read from the fitted curve at half-maximal effect); conditions: qHTS
Procedure, shortened: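 Cells of the human T-cell leukemia line Jurkat (E6-1) are seeded at 5000 per well, treated with compound across a concentration range for 40 hours at 37 °C, then lysed with CellTiter-Glo; luminescence reports ATP.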

[3] = Cell Viability - Hek293 (AID 427;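 active = compounds whose dose-response curve shows a full or clear partial loss of cell viability, called from curve shape rather than a numeric limit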;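 also: potency is read from the fitted curve at half-maximal effect; cells exposed to compound for 40 hours at 37 °C before reading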); conditions: qHTS
Procedure, shortened: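 HEK293 cells in complete medium were exposed to compound for 40 hr at 37 °C, then cellular ATP was read by CellTiter-Glo luminescence. Data were normalized to DMSO (basal) and 100 uM tamoxifen (100% inhibition), and AC50 came from Hill fits.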

[4] = Cell Viability - HepG2 (AID 433; calls by dose curve;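 also: potency is read from the fitted curve at half-maximal effect; potency for ATP loss meaning cytotoxicity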); conditions: qHTS
Procedure, shortened: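 HepG2 hepatocellular carcinoma cells (1500/well) were treated with compounds for 40 h at 37 °C in complete medium; intracellular ATP was read by CellTiter-Glo luminescence. Data were normalized to DMSO and 100 uM tamoxifen, and AC50 came from Hill fits.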

[5] = Cell Viability - SK-N-SH (AID 435; calls by dose curve;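 also: potency is read from the fitted curve at half-maximal effect; compound exposure lasted 40 h at 37 °C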); conditions: SK-N-SH neuroblastoma cell viability qHTS
Procedure, shortened: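 SK-N-SH human neuroblastoma cells (1500/well) were exposed to compounds in complete medium for 40 h at 37 °C, and intracellular ATP was then measured by CellTiter-Glo luminescence. AC50 was taken from Hill fits, normalized to DMSO and 100 uM tamoxifen.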

[6] = target: Mitogen-activated protein kinase 10 (Mus musculus) (UniProt Q61831); test: JNK3 AlphaScreen Assay (AID 530; active = well fitted curve in either direction with a large enough effect, not every such curve was filed as active;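 also: kinase came from lysate of stimulated human HepG2 cells; signal reports phosphorylation of biotinylated GST-cJun 1-79 at Ser73 with 10 µM ATP; % is scaled to controls: 0 for no effect and ±100 for the full control effect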)
Procedure, shortened: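 qHTS titrations with 15 min compound pre-incubation before adding ATP (10 uM final). Read-out: AlphaScreen of Ser73-phosphorylated biotin-GST-cJun using HepG2 lysate JNK3 activated by IL-1β and TNFα.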

[7] = Cell Viability - N2a (AID 540); conditions: N2a mouse neuroblastoma cell viability; at 92.2 µM (top of the series);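 also: plate controls were DMSO alone for no effect and tamoxifen control for full effect; nearly all actives have a fitted effect of over 45% in size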
Procedure, shortened: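 Cytotoxicity was scored as loss of cellular ATP in N2a cells, a mouse neuroblastoma line. Compounds are applied in a qHTS concentration series for 40 hr at 37 °C.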

[8] = Cell Viability - NIH 3T3 (AID 541); conditions: NIH 3T3 cell viability, qHTS; at 92.2 µM (top of the series);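 also: plate controls were DMSO alone for no effect and tamoxifen positive control for full effect; nearly all actives have a fitted effect of over 25% in size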
Procedure, shortened: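 Cells seeded at 1000/well, rested 5 hr at 37 °C, then dosed and incubated 40 hr at 37 °C. CellTiter-Glo added, 20 min room temperature, luminescence read. AC50 by Hill fit.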

[9] = Cell Viability - HUV-EC-C (AID 542); also: % is scaled to controls: 0 for no effect and ±100 for the full control effect; nearly all actives have a fitted effect of over 35% in size
Procedure, shortened: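 Cells were seeded at 1000 per well and incubated 5 hr at 37 °C before compound addition. After 40 hr at 37 °C, CellTiter-Glo reagent was added for 20 min and luminescence read. AC50 values came from Hill-equation modelling.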

[10] = Cell Viability - H-4-II-E (AID 543); also: % is scaled to controls: 0 for no effect and ±100 for the full control effect; nearly all actives have a fitted effect of over 35% in size
Procedure, shortened: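 Cells seeded at 1500 per well and rested 5 hr; compounds added; 40 hr incubation at 37 °C; CellTiter-Glo added, 20 min at room temperature; luminescence read. Hill-equation fits gave AC50.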

[11] = Cell Viability - SH-SY5Y (AID 544);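 also: 0% = DMSO alone and -100% = 100 µM tamoxifen; nearly all actives have a fitted effect of over 55% in size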
Procedure, shortened: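 Cells were plated at 1500 per well and allowed 5 hr at 37 °C. Compounds were added across a concentration range and incubated 40 hr at 37 °C. CellTiter-Glo was added for 20 min at room temperature before luminescence reading.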

[12] = Cell Viability - Renal Proximal Tubule (AID 545);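 also: 0% = DMSO only and -100% = 100 µM tamoxifen; nearly all actives have a fitted effect of over 40% in size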
Procedure, shortened: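 Primary rat renal proximal tubule cells (1000/well) were treated with compounds for 40 hr at 37 °C in complete medium. Intracellular ATP was measured by CellTiter-Glo luminescence, and AC50 values came from Hill-equation fits of concentration-response data.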

[13] = Cell Viability - Mesenchymal (AID 546);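 also: cells exposed to compound for 40 hours before reading; 0% = DMSO only and -100% = 100 µM tamoxifen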
Procedure, shortened: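 CellTiter-Glo luminescence (intracellular ATP, 20 min room temperature) after 40 hr compound exposure at 37 °C of 1000 glomerulus-derived human kidney mesenchymal cells/well; AC50 values obtained by fitting qHTS concentration-response data to the Hill equation.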

[14] = Cellular Toxicity (caspase-3) HepG2 (AID 654);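 also: cells exposed to compound for 16 hours before reading; 0% = DMSO alone and 100% = caspase signal from 100 µM tamoxifen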
Procedure, shortened: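 Caspase 3/7 activation in HepG2 is measured as rising luminescence after a 16 hr treatment at 37 °C. Values are scaled between DMSO basal and 100 uM tamoxifen, and AC50 is fitted with the Hill equation.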

[15] = Cellular Toxicity (caspase-3) Jurkat (AID 655);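 also: cells exposed to compound for 16 h at 37 °C before reading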
Procedure, shortened: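 Jurkat cells (5000/well) in complete medium were treated with compounds for 16 hr at 37 °C, then Caspase-Glo 3/7 luminescence was read after 20 min at room temperature. Data normalized to DMSO (basal) and 100 uM tamoxifen (100%); AC50 from Hill fit.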

[16] = Cellular Toxicity (caspase-3) HUV-EC-C (AID 656);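 also: 0% = DMSO basal and 100% = 100 µM tamoxifen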
Procedure, shortened: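 HUV-EC-C endothelial cells, 1000/well, were pre-incubated 5 hr at 37°C, then exposed to compounds for 16 hr at 37°C. Caspase-Glo 3/7 luminescence was read after 20 min at room temperature. AC50 came from Hill fits, normalized to DMSO and 100 uM tamoxifen.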

[17] = Cellular Toxicity (caspase-3) SHSY5Y (AID 657)
Procedure, shortened: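 SH-SY5Y human neuroblastoma cells (1500/well) were treated with compounds for 16 h at 37 °C, then Caspase-Glo 3/7 luminescence was read after 1 h at room temperature. Data normalized to DMSO and 10 uM staurosporine; AC50 from Hill fits.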

[18] = Cellular Toxicity (caspase-3) MRC-5 (AID 659);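 also: 0% = DMSO basal and 100% = 10 µM staurosporine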
Procedure, shortened: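 Luminescent Caspase-Glo 3/7 read-out (1 h, room temperature) after a 16 h, 37 °C compound exposure of MRC-5 lung fibroblasts at 1500 cells/well. Concentration-response AC50 from Hill equation; 0% DMSO, 100% 10 uM staurosporine.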

[19] = Cellular Toxicity (caspase-3) Mesangial (AID 660);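 also: combined caspase 3 and 7 activity read by Caspase-Glo luminescence; cells exposed to compound for 16 h before the caspase read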
Procedure, shortened: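 Seed cells derived from normal human renal glomeruli, incubate 5 h, add compounds across concentrations and incubate 16 h at 37 °C. Caspase 3/7 activation is then quantified by luciferase light, with AC50 derived by Hill modeling.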

[20] = Cellular Toxicity (caspase-3) SK-N-SH (AID 661);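 also: 0% = DMSO basal and 100% = 10 µM staurosporine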
Procedure, shortened: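 Cells were seeded and incubated 5 hr at 37 °C, dosed with compound over a concentration range for 16 hr, then given Caspase-Glo 3/7 reagent for 1 hr at room temperature before luminescence reading.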

[21] = Cellular Toxicity (caspase-3) H-4-II-E (AID 663);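 also: cells exposed to compound for 16 hr before readout; 0% = DMSO basal and 100% = 100 µM tamoxifen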
Procedure, shortened: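 Caspase 3/7 activation measured by luminescent aminoluciferin substrate cleavage after 16 hr compound treatment of H-4-II-E cells in complete medium. Increase normalized between DMSO (basal) and 100 uM tamoxifen (100%); Hill-equation AC50 from concentration-response.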

[22] = Cellular Toxicity (caspase-3) Hek293 (AID 664);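 also: cells exposed to compound for 16 h at 37 °C before readout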
Procedure, shortened: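 qHTS, HEK293 (human embryonic kidney), 16 h cpd exposure in complete medium. Caspase-3/7 activation = luminescence increase; normalized to DMSO/100 uM tamoxifen; Hill-fit AC50.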

[23] = Cellular Toxicity (caspase-3) N2a (AID 665);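 also: compound exposure lasted 16 h at 37 °C before readout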
Procedure, shortened: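 Caspase-3/7 activation, measured as increased luminescence from aminoluciferin release, is quantified in mouse N2a cells exposed to compounds for 16 h. Values are normalized to DMSO and 10 uM staurosporine, with AC50 derived by Hill modelling.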

[24] = Cellular Toxicity (caspase-3) Renal Proximal Tubule (AID 667);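 also: cells exposed to compound for 16 hours at 37 °C before detection; 0% = DMSO basal and 100% = 10 µM staurosporine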
Procedure, shortened: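 Primary rat proximal tubule cells, 1000/well, 5 h plating at 37 °C, then compound 16 h at 37 °C. Caspase-Glo 3/7 reagent, 1 h RT, luminescence. Normalized to DMSO (basal) and 10 uM staurosporine (100%); Hill-fit AC50.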

[25] = target: Cytochrome P450 3A4 (Homo sapiens) (UniProt P08684); test: qHTS Assay for Inhibitors and Substrates of Cytochrome P450 3A4 (AID 884); also: % is scaled to controls: 0 for no effect and ±100 for the full control effect; nearly all actives have a fitted effect of over 50% in size
Procedure, shortened: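 Luminescent readout of luciferin produced by CYP3A4 (20 nM) dealkylation of Luciferin-PPXE, 25 uM (its KM). NADPH-driven reaction ran 60 min at RT after 10 min compound preincubation; data scaled to 57 uM ketoconazole as 100% inhibition.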

Sequence of Cytochrome P450 3A4 (Homo sapiens) (P08684 whole entry, looked up): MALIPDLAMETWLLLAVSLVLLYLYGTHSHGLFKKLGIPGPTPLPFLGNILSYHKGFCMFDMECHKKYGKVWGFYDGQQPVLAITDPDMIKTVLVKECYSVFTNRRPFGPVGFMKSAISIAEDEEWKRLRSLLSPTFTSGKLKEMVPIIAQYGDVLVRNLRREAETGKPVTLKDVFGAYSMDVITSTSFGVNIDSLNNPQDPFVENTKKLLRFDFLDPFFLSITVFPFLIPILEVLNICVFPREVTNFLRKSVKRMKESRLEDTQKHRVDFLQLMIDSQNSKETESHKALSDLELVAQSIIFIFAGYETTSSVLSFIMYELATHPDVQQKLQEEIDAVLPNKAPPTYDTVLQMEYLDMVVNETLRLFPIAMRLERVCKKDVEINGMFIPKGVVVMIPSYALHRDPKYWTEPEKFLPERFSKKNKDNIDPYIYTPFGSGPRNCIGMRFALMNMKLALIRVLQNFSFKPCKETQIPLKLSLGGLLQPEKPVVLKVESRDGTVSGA

Cc1ccccc1O
inactive: Potency [1] > 92 µM | Potency [2] > 92 µM | Potency [3] > 92 µM | Potency [4] > 92 µM | Potency [5] > 92 µM | outcome [6] | activity change, negative = cytotoxicity [7] 4.57% | activity change, negative = cytotoxicity [8] 8.87% | outcome [9] | outcome [10] | outcome [11] | outcome [12] | outcome [13] | outcome [14] | outcome [15] | outcome [16] | outcome [17] | outcome [18] | outcome [19] | outcome [20] | outcome [21] | outcome [22] | outcome [23] | outcome [24] | Potency [25]
